Out of some 48,000 compounds screened, about 13,000 (27%) showed an effect of 50% or more. Some of the results follow.
The molecules below were run on Wolbachia pipientis (assay: Anti-Wolbachia Cell-Based Screen). Conditions: 5 µM.
Assay type: functional
Set-up: scale not given: in the data most compounds retested in dose-response had high values

Compared with `COc1cccc(-c2csc(Cn3ccc(=O)[nH]c3=O)n2)c1`, `COc1ccc(-c2cc(C(=O)NCCCn3ccnc3C)n(C)n2)cc1` is higher in “Percent Effect” value: -10.2% for the first, 159.9% for the second.

Going from `COCCCn1ccc(NC(=O)NCCn2ccnc2)n1` to `COc1ccc(-c2cc(C(=O)NCCn3ccnc3)n(C)n2)cc1`, the “Percent Effect” value rises from -3.976% to 156.8%.

Going from `Fc1ccc2c(c1)nc1n2[C@@H](CNCc2nccs2)COC1` to `COCc1nc2cc(NCc3ncc[nH]3)ccc2o1`, the “Percent Effect” value rises from -7.093% to 3.493%.

Compared with `Cc1nc(Cn2cc(C#N)c(=O)c3ccccc32)no1`, `CNC(=O)Cn1cc(C#N)c(=O)c2cc(Br)ccc21` is lower in “Percent Effect” value: -5.414% for the first, -8.636% for the second.

First: N#Cc1cc(N2CCC(CS(N)(=O)=O)CC2)nc2ccccc12
Second: COC(=O)c1ccc(N2CCC(c3ccccc3)CC2)nn1
The “Percent Effect” value of the first is higher: -7.143% for the first, -9.28% for the second.

First: CC1CN(C)CCN1C(=O)NCCCn1ccnc1 (stereo unspecified)
Second: Cn1nc(-c2ccc(F)cc2)cc1C(=O)NCCn1ccnc1
The “Percent Effect” value of the first is lower: 19.65% for the first, 186.2% for the second.

Going from `COc1ccc2cc(CN(C)C(C)c3nc(C(C)(C)C)no3)ccc2c1` (stereo unspecified) to `COc1ccc(OCCN(C)Cc2nc3c(cnn3C)c(=O)[nH]2)cc1`, the “Percent Effect” value rises from -2.359% to 98.39%.

Going from `CN(C)C(=O)CN1CCC2(CC1)COc1ccccc1S(=O)(=O)N(C)C2.O=C(O)C(F)(F)F` to `CN1CC2(CCN(CC3CC3)CC2)COc2ccccc2S1(=O)=O.O=C(O)C(F)(F)F`, the “Percent Effect” value falls from 107.3% to 105.1%.

Going from `CN(C)C(=O)CN1C[C@H]2CCN(Cc3ccccc3)CC[C@H]2S1(=O)=O.O=C(O)C(F)(F)F` to `CN1CC2(CCN(Cc3ccoc3)CC2)COc2ccccc2S1(=O)=O.O=C(O)C(F)(F)F`, the “Percent Effect” value rises from -15.21% to 1.89%.

Compared with `COc1cccn(CC(=O)N(C)CCC2CCOCC2)c1=O`, `COc1cccc(C2CCCN2C(=O)c2cc3c([nH]c2=O)CCC3)c1` (stereo unspecified) is higher in “Percent Effect” value: -97.94% for the first, 13.18% for the second.

Going from `CN1CCN([C@@H]2CCN(C3CCOCC3)[C@H]2Cc2cnn(C)c2)CC1.O=C(O)C(F)(F)F.O=C(O)C(F)(F)F.O=C(O)C(F)(F)F` to `CC(C)NC1CCc2c(ccc(=O)n2CCN2CCOCC2)C1.O=C(O)C(F)(F)F.O=C(O)C(F)(F)F` (stereo unspecified), the “Percent Effect” value rises from -4.702% to 1.575%.

First: Cc1nccn1-c1cc(CNC(=O)C2CCC(=O)N2)ccn1 (stereo unspecified)
Second: Cn1cnc(-c2nc(C(=O)NC3CC3)c3ccccn23)c1
The “Percent Effect” value of the first is higher: -0.872% for the first, -8.322% for the second.

Going from `CN1CCC2(COCCN(Cc3cccc(C#N)c3)C2)C1.O=C(O)C(F)(F)F.O=C(O)C(F)(F)F` (stereo unspecified) to `CS(=O)(=O)N1CCc2ccc(=O)n(CCN3CCCC3)c2CC1.O=C(O)C(F)(F)F`, the “Percent Effect” value rises from -6.492% to 96.15%.

Compared with `Cc1cc(N2CCC(N(C)Cc3cccnc3)C2=O)n(C)n1` (stereo unspecified), `Cc1ccccc1CN(C)Cc1nc2c(cnn2C)c(=O)[nH]1` is higher in “Percent Effect” value: 5.804% for the first, 16.78% for the second.

First: CCC(C(=O)NCc1ccncc1)N(c1cccc(C)c1)S(C)(=O)=O (stereo unspecified)
Second: CC(C)c1nccn1CCCNC(=O)c1ccc(-c2ccncc2)nc1
The “Percent Effect” value of the first is lower: -0.3468% for the first, 3.275% for the second.

First: O=c1ccc2c(n1CCN1CCCC1)CCN(c1ncccn1)CC2
Second: O=c1ccc2c(n1CC1CC1)CCN(c1ncccn1)CC2
The “Percent Effect” value of the first is higher: 103.5% for the first, 91.07% for the second.

Going from `CS(=O)(=O)N1CCc2ccc(=O)n(CC3CC3)c2CC1` to `CCS(=O)(=O)N1CCc2ccc(=O)n(CC3CC3)c2CC1`, the “Percent Effect” value falls from -5% to -6.425%.

Going from `c1cnc(N2CCC(OCCN3CCCCC3)C2)nc1` (stereo unspecified) to `c1cnc(N2C[C@H]3CCN(c4cccnc4)C[C@H]3C2)nc1`, the “Percent Effect” value falls from 7.193% to -4.407%.

Going from `O=C1OCCN1CCSc1nnnn1C1CCOCC1` to `O=C(O)C(F)(F)F.O=C([C@H]1COC[C@H]2CN(C3CCOCC3)C[C@H]21)N1CCCO1`, the “Percent Effect” value falls from 4.471% to 2.638%.

Compared with `CCc1c(O)nc(SC(C)CC)n(-c2ccccc2)c1=O` (stereo unspecified), `Cc1nc2cc(=O)[nH]n2c(C)c1CNC(=O)C(C)(C)c1ccccc1` is lower in “Percent Effect” value: -9.121% for the first, -10.11% for the second.

Compared with `Cc1ccc(CNC(=O)NC2CCC(O)CC2)c(N2CCCC2)c1` (stereo unspecified), `Cc1ccc(CNC(=O)CN2CCN(CC(O)C3CC3)CC2)cc1.Cl.Cl` (stereo unspecified) is lower in “Percent Effect” value: -1.85% for the first, -4.273% for the second.

First: CN(CCCOc1ccc(F)cc1)Cc1nc2c(cnn2C)c(=O)[nH]1
Second: Cc1ccc(OCCN(C)Cc2nc3c(cnn3C)c(=O)[nH]2)cc1
The “Percent Effect” value of the first is lower: -3.245% for the first, 122.7% for the second.

Going from `CCN(Cc1nc2c(cnn2C)c(=O)[nH]1)c1cccc(F)c1` to `CN(CCOc1cccc(F)c1)Cc1nc2c(cnn2C)c(=O)[nH]1`, the “Percent Effect” value rises from 1.042% to 123%.

First: CN(Cc1nc2c(cnn2C)c(=O)[nH]1)Cc1ccc(F)cc1F
Second: Cc1ccc(CN(C)Cc2nc3c(cnn3C)c(=O)[nH]2)c(C)c1
The “Percent Effect” value of the first is lower: -0.6664% for the first, 10.63% for the second.

Going from `COc1ccc(C)cc1CN(C)Cc1nc2c(cnn2C)c(=O)[nH]1` to `Cc1ccsc1CN(C)Cc1nc2c(cnn2C)c(=O)[nH]1`, the “Percent Effect” value rises from -1.165% to 5.162%.

Compared with `CN(CCCOc1ccccc1)Cc1nc2c(cnn2C)c(=O)[nH]1`, `COc1ccc(-c2ncc(-c3nccn3CCN(C)C)cn2)cc1` is lower in “Percent Effect” value: 105% for the first, -4.545% for the second.

First: FC(F)(F)COCCN1CCc2cncnc2C1
Second: O=C(CCN1CCOC(C(F)(F)F)C1)NCc1ccccc1Cl (stereo unspecified)
The “Percent Effect” value of the first is lower: -42.17% for the first, 4.795% for the second.

Going from `CNC(=O)Cc1ccc(NC(=O)NCC(C)c2ncc(C)s2)cc1` (stereo unspecified) to `Cc1ccc(CNC(=O)CN2CCN(CC(O)c3ccco3)CC2)cc1.Cl.Cl` (stereo unspecified), the “Percent Effect” value falls from 5.803% to 0.6703%.

First: CC(=O)N1CCc2ncn(C)c2C1C(=O)N1CCCC1.O=C(O)C(F)(F)F (stereo unspecified)
Second: CC(C)NC(=O)[C@H]1C[C@@H]2[C@@H](C1)OCCN2Cc1cnn(C)c1.O=C(O)C(F)(F)F
The “Percent Effect” value of the first is higher: -4.032% for the first, -20.9% for the second.

Going from `CC(C)Nc1ccnc(-c2ccnc3c2ccn3C)n1` to `Cc1nn(C)c2nc(-c3ccccn3)nc(NCCCOC(C)C)c12`, the “Percent Effect” value rises from -57.68% to -17.61%.

Compared with `CC(C)(NC(=O)c1scnc1Cl)c1ccccc1`, `COC(=O)[C@@H]1Cc2ncn(C)c2CN1S(=O)(=O)Cc1ccccc1` is higher in “Percent Effect” value: -10.08% for the first, -8.847% for the second.

First: COc1cc2c(cc1C(=O)N1CC(c3ccncc3)C1)CCC2
Second: O=C(N1CCC(Oc2ccncc2)C1)C1(c2ccccc2F)CC1 (stereo unspecified)
The “Percent Effect” value of the first is higher: -5.879% for the first, -11.14% for the second.

Compared with `O=C(NCCn1ccnc1)c1cccc(Br)c1`, `O=C(NCCn1ccnc1)c1cccc(F)c1` is lower in “Percent Effect” value: 8.46% for the first, 6.195% for the second.

Compared with `O=C(NCCn1ccnc1)c1cc(F)cc(Br)c1`, `O=C(NCCn1ccnc1)c1cncc(Br)c1` is higher in “Percent Effect” value: 6.627% for the first, 15.29% for the second.

Compared with `Cc1nc(C(F)(F)F)nc(N2CCC(O)(C(=O)O)CC2)c1C`, `Cc1nc(-c2nc(C(=O)N3CCOCC3)c3ccccn23)cn1C(C)C` is higher in “Percent Effect” value: -14.39% for the first, -8.689% for the second.

Compared with `O=C(CN1CCCc2c(F)cc(Br)cc21)N1CCN(C(=O)C2CC2)CC1`, `O=C(NCCN1CCCCC1=O)C1CCC(=O)N(C2CCCC2)C1` (stereo unspecified) is lower in “Percent Effect” value: 3.977% for the first, -13.2% for the second.

Compared with `N#Cc1ccnc(N2CCN(C3CCOC3=O)CC2)c1` (stereo unspecified), `Cl.Cl.O=C(CN1CCN(CC(O)C2CC2)CC1)NCc1ccccc1Cl` (stereo unspecified) is higher in “Percent Effect” value: -3.021% for the first, 116.4% for the second.

First: Cl.Cl.O=C(CN1CCN(CC(O)C2CC2)CC1)NCc1ccccc1 (stereo unspecified)
Second: O=C(CN1CCS(=O)(=O)CC1)NCc1ccccc1F
The “Percent Effect” value of the first is higher: 118.5% for the first, -2.021% for the second.

Going from `CSCC[C@@H](CO)Nc1nc(-c2ccccn2)nc2c1c(C)nn2C` to `Cc1nc(-c2nc(C(=O)N(C)C)c3ccccn23)cn1C(C)C`, the “Percent Effect” value rises from -12.31% to 84.92%.

Going from `O=C(O)c1nnn(Cc2cccc(C(F)(F)F)c2)c1-c1cccnc1` to `FC(F)(F)c1cccc(N2CCC(NCc3cccnc3)CC2)c1`, the “Percent Effect” value falls from 14.53% to 10.28%.

First: CNC(=O)[C@@H]1C[C@@H](N)CN1C1CCN(Cc2ccccn2)CC1
Second: CNC(=O)[C@@H]1[C@H]2CN(Cc3ccccn3)CCN2C[C@H]1c1ccccc1
The “Percent Effect” value of the first is lower: -2.984% for the first, 121% for the second.

Compared with `CS(=O)(=O)NC1CCCN(Cc2ccccn2)C1` (stereo unspecified), `O=C(Nc1ccc(Cl)cn1)C1CCCN(Cc2ccccn2)C1` (stereo unspecified) is higher in “Percent Effect” value: -8.857% for the first, 22.45% for the second.

Compared with `CNC(=O)[C@@H]1[C@@H](c2ccccc2)CN2CCN(Cc3ccccn3)C[C@H]12`, `CSc1ccccc1C(C(=O)O)N1CCN(Cc2ccccn2)CC1` (stereo unspecified) is lower in “Percent Effect” value: 89.14% for the first, 5.13% for the second.

Compared with `CC(C)c1cc(C(=O)N(C)C(C)c2nccs2)no1` (stereo unspecified), `Cc1nc(-c2nc(C(=O)NC3CC3)c3ccccn23)cn1C(C)C` is higher in “Percent Effect” value: -2.417% for the first, 96.1% for the second.

Going from `O=C(CCc1ccc(O)cc1)N1CCC(Cc2ccc(CO)cc2)C1` (stereo unspecified) to `Cc1cccn2cc(CC(=O)N3CCCC(n4cncn4)C3)nc12` (stereo unspecified), the “Percent Effect” value rises from -11.56% to 3.172%.

First: CSc1ccccc1C(=O)NCCC(O)c1ccco1 (stereo unspecified)
Second: CC(C)n1ccc(-c2cc(C(=O)NC3CC3)c3ccccn23)n1
The “Percent Effect” value of the first is lower: -13% for the first, -8.678% for the second.

First: O=C(N1CCCC(n2cncn2)C1)C1(c2ccccc2F)CCCC1 (stereo unspecified)
Second: Cc1ccccc1C1(C(=O)N2CCCC(n3cncn3)C2)CC1 (stereo unspecified)
The “Percent Effect” value of the first is lower: 104.1% for the first, 122.4% for the second.

Compared with `CNC(=O)CC1COCCN1C(=O)C1(c2ccc(Cl)cc2)CCC1` (stereo unspecified), `CSCCC1c2nc[nH]c2CCN1Cc1cc(Cl)ccc1O` (stereo unspecified) is higher in “Percent Effect” value: -7.784% for the first, -0.8881% for the second.

Compared with `c1cc(C2CCN(c3cncnc3)CC2)ccn1`, `c1cncc(N2CCC(c3ccncc3)CC2)c1` is lower in “Percent Effect” value: 107.5% for the first, 81.68% for the second.

Compared with `c1ccc(C2CCCN(c3cncc(-n4cccn4)n3)CC2)cc1` (stereo unspecified), `c1ccc(N2CCC(c3ccncc3)CC2)cc1` is higher in “Percent Effect” value: 13.07% for the first, 167% for the second.

Going from `c1cc(N2CCC(c3nnc(Cn4ccnc4)n3C3CC3)CC2)ccn1` to `Cc1cnc(N2CCC(c3ccncc3)CC2)nc1-c1ccnn1C`, the “Percent Effect” value falls from -8.252% to -32.29%.

First: CC(C)n1cnc(-c2nc(C(=O)N3CCN(C)CC3)c3ccccn23)c1
Second: CC(C)n1cnc(-c2nc(C(=O)NC3CC3)c3ccccn23)c1
The “Percent Effect” value of the first is lower: 2.747% for the first, 100.7% for the second.

Going from `Cn1cnc(-c2nc(C(=O)NCCN3CCCC3)c3ccccn23)c1` to `Cc1nc(C(=O)N(C)CC(F)(F)C(F)(F)F)c2ccccn12`, the “Percent Effect” value rises from -11.17% to 6.68%.

Reference: ChEMBL document CHEMBL3988442, “University of Dundee, Small-Polar-MMV Screening Library” (2021)
